In PubChem BioAssay (NCATS) one finds Potency and viability data, which are given here for 11 compounds.

Results filed as inconclusive are left out. Where a call stands in place of a potency, no number is given. The source made the active and inactive calls. Calls come from the whole dose curve; as a rule, active = well fitted curve in the direction sought with a large enough effect; inconclusive = small, poorly fitted or top-dose-only effect, or another doubt; inactive = no such curve, though single readings can be large; an effect the other way counts as inactive or inconclusive.

The first assay addresses Retinal dehydrogenase 2 (Homo sapiens) (UniProt O94788). Nature of the assay: qHTS for Inhibitors of the Aldehyde Dehydrogenase Family (ALDH1A2) Confirmation screens (AID 2061314). Note: nearly all actives have a fitted effect of over 65% in size. Note: potency is the fitted concentration of half-maximal effect. The settings on record: ALDH1A2 enzyme inhibition qHTS confirmation; series mostly up to 45.9 µM. In general terms: Quantitative high-throughput screening tests each substance at several concentrations.
With `CO[C@@H]1[C@H](O)[C@@H](O[C@@H]2C[C@H]3CC[C@@H]4C(CC[C@]5(C)[C@@H](C6=CC(=O)OC6)CC[C@]45O)[C@@]3(C)[C@H](O)C2)O[C@H](C)[C@@H]1O` (some centres not stated), the Potency result is “inactive”.
The same measure, in the same setting: as for `CCCN(CCC)[C@@H]1CCc2ccc3[nH]c(C#N)cc3c2C1`, the entry is “inactive”.
On the same count and under the same terms, as for `C[N+]1(C)CCOC(O)(c2ccc(-c3ccc(C4(O)C[N+](C)(C)CCO4)cc3)cc2)C1` (configuration not stated), the figure is 12.7 µM (active).

A further assay deals with Retinaldehyde dehydrogenase 3 (Homo sapiens) (UniProt P47895). Description: qHTS for Inhibitors of the Aldehyde Dehydrogenase Family (ALDH1A3) Primary screen (AID 2061315). Particulars: ALDH inhibition qHTS; series mostly up to 56 µM.
With `CO[C@@H]1[C@H](O)[C@@H](O[C@@H]2C[C@H]3CC[C@@H]4C(CC[C@]5(C)[C@@H](C6=CC(=O)OC6)CC[C@]45O)[C@@]3(C)[C@H](O)C2)O[C@H](C)[C@@H]1O` (some centres not stated), the Potency result was “inactive”.
On to `CCCN(CCC)[C@@H]1CCc2ccc3[nH]c(C#N)cc3c2C1`, for which the Potency entry was “inactive”.
On the same count and under the same terms, as for `CC(O)(CS(=O)(=O)c1ccc(F)cc1)C(=O)Nc1ccc(C#N)c(C(F)(F)F)c1` (configuration not stated), the entry is “inactive”.
The same measure, in the same setting: as for `CN1CCC[C@@H]1Cc1c[nH]c2ccc(Nc3ncccc3[N+](=O)[O-])cc12`, the entry is “inactive”.

System in the next assay: not listed separately
Description: BET inhibitor-based combinations targeting novel dependencies in MECOM-rearranged (r) AML: SET-2 cell line (AID 2202231). Note: nearly all actives have a fitted effect of over 35% in size. Note: potency is the fitted concentration of half-maximal effect. Particulars: SET-2 AML cells viability, CellTiter-Glo luminescence, 48 h; viability: active compounds read low, concentration not given here. In a few lines: (§1)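 A 48 hr incubation preceded viability reading by CellTiter-Glo, with 15 min room-temperature development. Dose series had 11 points; normalization used DMSO and empty wells; AUC was computed and mean-centered per line as Z-AUC.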
In general terms: Cellular ATP, detected with luciferase, serves as a proxy for viable cell number.
Turning to `COC[C@H]1OC(=O)c2coc3c2[C@@]1(C)C1=C(C3=O)C2CCC(=O)[C@@]2(C)C[C@H]1OC(C)=O` (some centres not stated), the Potency was 18.6 µM (active).
As a reminder, the viability is a read-out of living cells in per cent, often relative to untreated cells. Turning to `CC[C@@H](C(N)=O)N1CCCC1=O`, the viability was 108% (inactive).
`CC(C)c1cccc(C(C)C)c1O`: the viability is 105% (inactive).
The same measure, in the same setting: as for `CC(O)(CS(=O)(=O)c1ccc(F)cc1)C(=O)Nc1ccc(C#N)c(C(F)(F)F)c1` (configuration not stated), the figure is 92.1% (inactive).
Still for that read-out and setting: as for `COC(=O)[C@@H](N)CCCN=C(N)N[N+](=O)[O-]`, the figure is 109% (inactive).

System in a further assay: not listed separately
Description: BET inhibitor-based combinations targeting novel dependencies in MECOM-rearranged (r) AML: OCI-AML3 cell line (AID 2202232). Note: nearly all actives have a fitted effect of over 35% in size. Note: potency is the fitted concentration of half-maximal effect. The settings on record: CellTiter-Glo luminescence, 48 h; Potency: OCI-AML3 viability; series mostly up to 46 µM. The essentials:
as §1
On to `COC[C@H]1OC(=O)c2coc3c2[C@@]1(C)C1=C(C3=O)C2CCC(=O)[C@@]2(C)C[C@H]1OC(C)=O` (some centres not stated), for which the Potency was 7.42 µM (active).
On the same count and under the same terms, as for `CC[C@@H](C(N)=O)N1CCCC1=O`, the entry is “inactive”; as for `O=C(O)c1nn(Cc2ccc(Cl)cc2Cl)c2ccccc12`, “inactive”.
The same measure, in the same setting: next, `CC(C)c1cccc(C(C)C)c1O`: “inactive”; `CC(O)(CS(=O)(=O)c1ccc(F)cc1)C(=O)Nc1ccc(C#N)c(C(F)(F)F)c1` (configuration not stated): 0.0042 µM (active); `O=c1[nH]c2ccccc2n1CCCN1CCC(n2c(=O)[nH]c3cc(Cl)ccc32)CC1`: “inactive”.
In the case of `COC(=O)[C@@H](N)CCCN=C(N)N[N+](=O)[O-]`, the Potency entry is “inactive”.

System in another assay: not listed separately
Nature of the assay: BET inhibitor-based combinations targeting novel dependencies in MECOM-rearranged (r) AML: MV-4-11 cell line (AID 2202233). Note: nearly all actives have a fitted effect of over 45% in size. Note: potency is the fitted concentration of half-maximal effect. The settings on record: MV-4-11 AML viability, CellTiter-Glo luminescence, 48 h; series mostly up to 46 µM. In a few lines:
(§2)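 Each compound is tested in an 11-point concentration series against 500 seeded cells/well for 48 hr. The luminescent viability signal is normalized to DMSO and blank wells, then reduced to AUC and a cell-line-centred Z-AUC.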
Regarding `COC[C@H]1OC(=O)c2coc3c2[C@@]1(C)C1=C(C3=O)C2CCC(=O)[C@@]2(C)C[C@H]1OC(C)=O` (some centres not stated), the Potency is 5.25 µM (active).
On the same count and under the same terms, as for `CC[C@@H](C(N)=O)N1CCCC1=O`, the entry is “inactive”; as for `O=C(O)c1nn(Cc2ccc(Cl)cc2Cl)c2ccccc12`, “inactive”; as for `CC(C)c1cccc(C(C)C)c1O`, “inactive”.
On the same count and under the same terms, as for `COC(=O)[C@@H](N)CCCN=C(N)N[N+](=O)[O-]`, the entry is “inactive”.

System in another assay: not listed separately
Nature of the assay: BET inhibitor-based combinations targeting novel dependencies in MECOM-rearranged (r) AML: HNT-34 cell line (AID 2202234). Note: nearly all actives have a fitted effect of over 35% in size. Note: potency is the fitted concentration of half-maximal effect. Particulars: HNT-34 AML viability, CellTiter-Glo luminescence, 48 h; series mostly up to 46 µM. The essentials:
as §2
As to `COC[C@H]1OC(=O)c2coc3c2[C@@]1(C)C1=C(C3=O)C2CCC(=O)[C@@]2(C)C[C@H]1OC(C)=O` (some centres not stated), the Potency is 5.9 µM (active).
In the case of `CC(C)c1cccc(C(C)C)c1O`, the Potency entry is “inactive”.
On the same count and under the same terms, as for `COC(=O)[C@@H](N)CCCN=C(N)N[N+](=O)[O-]`, the entry is “inactive”.

System in a further assay: not listed separately
Description: BET inhibitor-based combinations targeting novel dependencies in MECOM-rearranged (r) AML: UCSD-AML1 cell line (AID 2202235). Note: nearly all actives have a fitted effect of over 40% in size. Particulars: UCSD-AML1 AML cells viability, CellTiter-Glo, 48 h; series mostly up to 46 µM. In a few lines: as §2
Consider `CC[C@@H](C(N)=O)N1CCCC1=O`, for which the Potency entry was “inactive”.
Same read-out and setting: as for `CC(C)c1cccc(C(C)C)c1O`, the entry is “inactive”.
On to `CC(O)(CS(=O)(=O)c1ccc(F)cc1)C(=O)Nc1ccc(C#N)c(C(F)(F)F)c1` (configuration not stated), for which the Potency entry is “inactive”.
Turning to `O=c1[nH]c2ccccc2n1CCCN1CCC(n2c(=O)[nH]c3cc(Cl)ccc32)CC1`, the Potency result was “inactive”.
Still for that read-out and setting: next, `COC(=O)[C@@H](N)CCCN=C(N)N[N+](=O)[O-]`: “inactive”.

System in the next assay: not listed separately
Description: BET inhibitor-based combinations targeting novel dependencies in MECOM-rearranged (r) AML: AML-191 cell line (AID 2202236; note: nearly all actives have a fitted effect of over 35% in size; note: potency is the fitted concentration of half-maximal effect). The settings on record: AML-191 viability, CellTiter-Glo luminescence, 48 h; series mostly up to 46 µM. In a few lines: as §1
Regarding `COC[C@H]1OC(=O)c2coc3c2[C@@]1(C)C1=C(C3=O)C2CCC(=O)[C@@]2(C)C[C@H]1OC(C)=O` (some centres not stated), the Potency was 6.61 µM (active).
On the same count and under the same terms, as for `CC[C@@H](C(N)=O)N1CCCC1=O`, the entry is “inactive”; as for `O=C(O)c1nn(Cc2ccc(Cl)cc2Cl)c2ccccc12`, “inactive”.
Still for that read-out and setting: as for `CC(O)(CS(=O)(=O)c1ccc(F)cc1)C(=O)Nc1ccc(C#N)c(C(F)(F)F)c1` (configuration not stated), the entry is “inactive”; as for `COC(=O)[C@@H](N)CCCN=C(N)N[N+](=O)[O-]`, “inactive”.

System in another assay: not listed separately
Nature of the assay: BET inhibitor-based combinations targeting novel dependencies in MECOM-rearranged (r) AML: AML-194 cell line (AID 2202237; note: nearly all actives have a fitted effect of over 40% in size). The settings on record: AML-194 (MECOM-r AML) viability, CellTiter-Glo, 48 h; series mostly up to 46 µM. In a few lines:
as §1
On to `CC[C@@H](C(N)=O)N1CCCC1=O`, for which the Potency result is “inactive”.
Still for that read-out and setting: as for `O=C(O)c1nn(Cc2ccc(Cl)cc2Cl)c2ccccc12`, the entry is “inactive”.
Still for that read-out and setting: as for `CC(C)c1cccc(C(C)C)c1O`, the entry is “inactive”.
On the same count and under the same terms, next, `O=c1[nH]c2ccccc2n1CCCN1CCC(n2c(=O)[nH]c3cc(Cl)ccc32)CC1`: “inactive”.
For `COC(=O)[C@@H](N)CCCN=C(N)N[N+](=O)[O-]`, the Potency entry is “inactive”.
